In PubChem BioAssay (Tox21):
Values joined by “and” are separate entries in the source; they are usually repeats but may differ in a detail not shown here. Identical values can stand only once. Inconclusive results are not listed. A structure can be active in one record and inactive in another. Active and inactive are the calls of the source. Unless noted, the call rests on the fitted dose curve; in most records, active means well fitted cell-killing curve with a large enough effect in the repeat runs; inconclusive means weak or mixed curves, or effect the other way; inactive means no such curve, though single readings can be large or run the other way.

biological target: Progesterone receptor (Homo sapiens) (UniProt P06401); experiment: qHTS assay to identify small molecule antagonists of the progesterone receptor (PR) signaling pathway (AID 1346795; active means well fitted inhibition curve with a large enough effect in the signal ratio in the repeat runs, not every such curve was filed as active; the % refers to the signal ratio; further: potency means the concentration at half of the fitted maximal effect); settings: PR-UAS-bla HEK293T, beta-lactamase FRET ratio, 16 h; series mostly up to 92.4 µM; activity change, negative = inhibition: at the top concentration
Sequence (P06401 whole entry, looked up): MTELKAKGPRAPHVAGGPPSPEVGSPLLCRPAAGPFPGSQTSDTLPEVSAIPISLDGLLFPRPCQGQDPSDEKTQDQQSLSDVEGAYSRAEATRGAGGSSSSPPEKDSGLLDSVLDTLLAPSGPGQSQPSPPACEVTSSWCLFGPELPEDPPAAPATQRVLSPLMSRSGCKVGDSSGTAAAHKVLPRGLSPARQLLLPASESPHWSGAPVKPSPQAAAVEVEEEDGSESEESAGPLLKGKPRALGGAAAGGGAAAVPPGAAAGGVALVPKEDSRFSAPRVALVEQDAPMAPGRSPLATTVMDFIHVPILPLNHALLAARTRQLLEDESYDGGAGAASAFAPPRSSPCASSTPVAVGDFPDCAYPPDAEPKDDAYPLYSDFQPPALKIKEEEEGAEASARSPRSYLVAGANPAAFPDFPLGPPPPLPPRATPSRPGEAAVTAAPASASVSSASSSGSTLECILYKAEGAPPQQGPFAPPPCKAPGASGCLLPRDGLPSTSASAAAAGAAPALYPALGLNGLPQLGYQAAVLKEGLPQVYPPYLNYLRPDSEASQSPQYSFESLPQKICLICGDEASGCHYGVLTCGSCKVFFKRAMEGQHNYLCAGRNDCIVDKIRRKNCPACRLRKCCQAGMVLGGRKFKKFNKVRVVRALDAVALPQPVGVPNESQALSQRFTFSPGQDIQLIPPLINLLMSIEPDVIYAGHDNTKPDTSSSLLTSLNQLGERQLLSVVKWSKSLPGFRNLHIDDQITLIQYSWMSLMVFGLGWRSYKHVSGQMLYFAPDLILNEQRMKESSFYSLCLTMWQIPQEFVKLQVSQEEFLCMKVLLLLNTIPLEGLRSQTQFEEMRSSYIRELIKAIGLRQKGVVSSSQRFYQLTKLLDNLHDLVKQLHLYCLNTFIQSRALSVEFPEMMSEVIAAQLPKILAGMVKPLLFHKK
Procedure, shortened: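 PR-UAS-bla HEK293T cells carrying a UAS-driven beta-lactamase reporter were plated in medium with 2% charcoal-stripped FBS and rested 6 hr at 37C. Compounds were added with 1 nM R5020 (final) for 16 hr, then FRET substrate loaded 2 hr at room temperature.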
On the % scale 0 is the no-effect control and ±100 the full control effect.

| Compound | activity change, negative = inhibition | Potency |
| --- | --- | --- |
| O=C1NCC2(CCN(CCc3ccccc3)CC2)O1 | -0.832% [at 42.5 µM] (inactive) |  |
| c1ccc2c(c1)CCCC2C1=NCCN1 (stereo not given) | 7.82% [at 42.5 µM] (inactive) |  |
| Cc1cccc(O)c1C |  | inactive |
| NC(=Nc1ccccc1)Nc1ccccc1 | 5.46% [at 42.5 µM] (inactive) |  |
| CCc1cc(C(C)(C)C)c(O)c(C(C)(C)C)c1 |  | inactive |
| CC1=C(C=O)C(C)(C)CC=C1 | 5.62% (inactive) |  |
| O=C(O)CCc1ccccc1 | 5.82% (inactive) |  |
| NCCCCCC(=O)O | 8.2% [at 42.5 µM] (inactive) |  |
| CC(=O)OCCOCCOCCOC(C)=O | 8.69% (inactive) |  |
| Nc1nc2ccccc2[nH]1 | 1.45% (inactive) |  |
| c1cnc2cc3c(cc2n1)C1CNCC3C1 | 5.79% [at 42.5 µM] (inactive) |  |
| OCC(CO)N[C@H]1C[C@](O)(CO)[C@@H](O)[C@H](O)[C@H]1O | 5.59% [at 42.5 µM] (inactive) |  |
| Cc1occc(=O)c1OC(=O)C(C)C | 3.4% (inactive) |  |
| OCCN1CCNCC1 |  | inactive |
| CCC(=O)/C=C/C1C(C)=CCCC1(C)C (stereo not given) |  | inactive |
| CC[C@@H](N)CO | 1.09% (inactive) |  |
| C=CS(=O)(=O)O | 3.74% (inactive) |  |
| Clc1ccc2c(c1)C(N1CCNCC1)=Nc1ccccc1O2 |  | 5.45 µM (active) and inactive |
| CC(C)(C)c1ccccc1 | 8.13% (inactive) |  |

| Compound | activity change, negative = inhibition | Potency |
| --- | --- | --- |
| CCCCOCCOC(=O)c1ccccc1C(=O)OCCOCCCC |  | 53.3 µM (active) |
| CC(C)CCOC(=O)c1ccc(N(C)C)cc1 | -23.4% [at 42.5 µM] (inactive) |  |
| CC(C)(C)NCC(O)COc1ccccc1OCC1CCCO1 (stereo not given) | -4.39% [at 42.5 µM] (inactive) |  |
| CC1COC(=O)O1 (stereo not given) |  | inactive |
| C=CC(=O)OCCCCCCOC(=O)C=C | -3.04% (inactive) |  |
| CCN1CCCC1CNC(=O)c1cc(S(=O)(=O)CC)c(N)cc1OC (stereo not given) | 0.363% [at 42.5 µM] (inactive) |  |
| CCCCN(CCO)CCCC | 1.59% (inactive) |  |
| CC(=O)CC(C)=O | 8.38% (inactive) |  |
| O |  | inactive |
| CCOC(=O)C(C)C(C)=O (stereo not given) | 6.46% (inactive) |  |
| CC(=O)Nc1ccc(C(=O)CCl)cc1 | -0.0375% (inactive) |  |
| COC(=O)/C=C/c1ccccc1 | 12.8% (inactive) |  |
| C[N+]1([O-])CCOCC1 | 0.945% (inactive) |  |
| CCN(CC)C(=O)Nc1ccc(OCC(O)CNC(C)(C)C)c(C(C)=O)c1 (stereo not given) | 8.24% [at 42.5 µM] (inactive) |  |
| Cc1cc(C(C)(C)C)c(O)c(C(C)(C)C)c1 |  | inactive |
| CCOc1ccccc1C(N)=O |  | inactive and 26.6 µM (active) |
| O=C(O[C@@H]1Cc2c(O)cc(O)cc2O[C@@H]1c1cc(O)c(O)c(O)c1)c1cc(O)c(O)c(O)c1 |  | inactive |
| O=C1CC2(CCCC2)CC(=O)N1CCCCN1CCN(c2ncccn2)CC1 | 2.05% [at 42.5 µM] (inactive) |  |

system: not listed separately; experiment: qHTS assay to identify small molecule antagonists of the progesterone receptor (PR) signaling pathway - cell viability counter screen (AID 1346798); settings: PR-UAS-bla HEK293T viability, CellTiter-Glo luminescence, 16 h; series mostly up to 92.4 µM; activity change, negative = cytotoxicity: at the top concentration; further: nearly all actives have a fitted effect of over 50% in size
Procedure, shortened: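 PR-UAS-bla HEK293T cells in medium with 2% charcoal-stripped FBS were treated with compounds plus R5020 for 16 hr at 37C. Cell viability was then read by CellTiter-Glo luminescence after 30 min at room temperature in the same wells.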

| Compound | activity change, negative = cytotoxicity | Potency |
| --- | --- | --- |
| O=C1NCC2(CCN(CCc3ccccc3)CC2)O1 | -23.7% [at 42.5 µM] (inactive) |  |
| c1ccc2c(c1)CCCC2C1=NCCN1 (stereo not given) | 0.918% [at 42.5 µM] (inactive) |  |
| Cc1cccc(O)c1C | -22.8% (inactive) |  |
| NC(=Nc1ccccc1)Nc1ccccc1 | 40.1% [at 42.5 µM] (inactive) |  |
| CCc1cc(C(C)(C)C)c(O)c(C(C)(C)C)c1 |  | inactive |
| CC1=C(C=O)C(C)(C)CC=C1 | -1.72% (inactive) |  |
| O=C(O)CCc1ccccc1 | -11.1% (inactive) |  |
| NCCCCCC(=O)O | 11% [at 42.5 µM] (inactive) |  |
| CC(=O)OCCOCCOCCOC(C)=O | -4.45% (inactive) |  |
| Nc1nc2ccccc2[nH]1 |  | inactive |
| c1cnc2cc3c(cc2n1)C1CNCC3C1 | -5.36% [at 42.5 µM] (inactive) |  |
| OCC(CO)N[C@H]1C[C@](O)(CO)[C@@H](O)[C@H](O)[C@H]1O | 11.3% [at 42.5 µM] (inactive) |  |
| Cc1occc(=O)c1OC(=O)C(C)C | 13.7% (inactive) |  |
| OCCN1CCNCC1 |  | inactive |
| CCC(=O)/C=C/C1C(C)=CCCC1(C)C (stereo not given) |  | inactive |
| CC[C@@H](N)CO | 6.57% (inactive) |  |
| C=CS(=O)(=O)O | 1.71% (inactive) |  |
| Clc1ccc2c(c1)C(N1CCNCC1)=Nc1ccccc1O2 |  | inactive |
